# Screening results as filed in PubChem.
# The full list was thinned out, with hits kept by preference.
# RE007 growth inh = less growth of the S. pombe RE007 Vpr strain | S. pombe RE007 Vpr strain, BacTiter-Glo ATP luminescence, 24 h | Potency, µM (doses to about 92.2 µM), most hits filed as inhibitors | 360,000 compounds, 0.21% hits | AID 651644; active = well fitted falling curve with a large enough effect; inconclusive = small, poorly fitted or top-dose-only effect; inactive = no such curve, though single readings can be large or run the other way; note: nearly all actives have a fitted effect of over 50% in size
#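 Fission yeast strain RE007, carrying one chromosomally integrated HIV-1 vpr copy, was seeded at OD 0.01 in PMG+AL medium with 23 nL pinned compound. After 24 h at 30 °C and 99% humidity, viability was read by BacTiter-Glo luminescence.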
# FBPA Giardia inh = Giardia lamblia aldolase inhibition; A8B2U2; purified Giardia FBPA; Potency, µM (highest dose often 59.6 µM), hits mostly inhibitors; 290,000 compounds, 0.71% hits; AID 2451; note: nearly all actives have a fitted effect of over 55% in size
#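 Giardia FBPA (40 nM reagent) was preincubated 10 min at RT with compound (up to 57.5 uM final), then substrate plus GAPDH/TPI/NAD/arsenate coupling system with diaphorase/resazurin was added; resorufin fluorescence (525/598 nm) was read after 20 min.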
# Tb PYK inh = inhibitors of Trypanosoma brucei pyruvate kinase | 410,000 compounds, 0.12% hits | TbPYK enzyme, Kinase-Glo Plus ATP luminescence, 45 min | Q57TT1 | Potency, µM (doses to about 76.8 µM), most hits filed as inhibitors; note: nearly all actives have a fitted effect of over 50% in size
#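 Glycolytic pyruvate kinase of T. brucei was incubated with substrate, test compound and 130 uM ADP for 45 minutes at room temperature. Luminescent Kinase-Glo Plus signal was measured after 10 minutes.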
# CHX counter = counter-screen hit for Shiga toxin inhibitors, cycloheximide; cell reporter, cycloheximide protein synthesis inhibition counterscreen; max response, %; 300,000 compounds, 12% hits; AID 2314; in the data active = max response mostly above about 13%, no sharp cut-off; inactive = mostly below about 14%; note: read at 38.3 µM for the half of the compounds with a filed dose
# LmPK inh = inhibitors of Leishmania mexicana pyruvate kinase. Q27686. purified LmPK, Kinase-Glo ATP luminescence, 1 h. Potency, µM (titrated, usually from 57.5 µM), actives largely listed as inhibitors. 290,000 compounds, 0.37% hits
# Target sequence (Q27686 whole entry, looked up): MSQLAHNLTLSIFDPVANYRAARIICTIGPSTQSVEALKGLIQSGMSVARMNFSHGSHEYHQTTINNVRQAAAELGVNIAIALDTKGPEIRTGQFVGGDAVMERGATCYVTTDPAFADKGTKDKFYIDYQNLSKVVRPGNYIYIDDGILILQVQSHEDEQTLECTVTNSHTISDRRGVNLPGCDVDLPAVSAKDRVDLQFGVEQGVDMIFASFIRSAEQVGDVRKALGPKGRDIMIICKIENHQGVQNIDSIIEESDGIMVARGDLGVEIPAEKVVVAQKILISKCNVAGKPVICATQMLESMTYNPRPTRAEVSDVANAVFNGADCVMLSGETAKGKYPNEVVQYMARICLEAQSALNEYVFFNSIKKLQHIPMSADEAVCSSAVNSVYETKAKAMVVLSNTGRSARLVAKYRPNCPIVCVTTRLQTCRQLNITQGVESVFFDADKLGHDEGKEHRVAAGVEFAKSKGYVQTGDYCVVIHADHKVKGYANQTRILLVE
#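 In 50 mM imidazole pH 7.2 with 7 mM MgCl2, LmPK (0.1 nM) turned over PEP (0.5 mM) and ADP (0.1 mM) for 1 h at room temperature. Luciferase read-out of ATP.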
# Shiga inhibitor = Shiga toxin inhibition | Vero cells, Shiga toxin protein synthesis inhibition reporter | inhibition, % at 38.7 µM | 290,000 compounds, 9.2% hits; in the data active = inhibition mostly above about 28%, no sharp cut-off; inactive = mostly below about 43%
# Numbers stand for hits; – = inactive; ? = inconclusive; · = no result shown. Unless noted, calls come from the whole dose curve; as a rule, active = well fitted curve in the direction sought with a large enough effect; inconclusive = small, poorly fitted or top-dose-only effect, or another doubt; inactive = no such curve, though single readings can be large; an effect the other way counts as inactive or inconclusive.
SMILES,RE007 growth inh,FBPA Giardia inh,Tb PYK inh,CHX counter,LmPK inh,Shiga inhibitor
CCn1nnnc1SCC(=O)Nc1nc2ccccc2s1,–,–,–,21.4,–,–
CSc1ccccc1N=Cc1nc(-c2ccccc2)oc1O,–,–,–,37,–,94
COc1ccccc1-c1nnc(SCC(=O)N2CCCCC2)o1,–,·,–,22.9,–,–
Cc1cccc(Nc2nc(-c3cccs3)cs2)n1,?,–,–,46,–,68
COc1c(Cl)cccc1-c1cn2ccc(C)cc2n1,–,?,–,42,?,81
CCN(CC)S(=O)(=O)c1ccc(C)c(NS(=O)(=O)c2cc(/C=C/C(=O)O)cc(OC)c2OC)c1,–,–,–,–,–,–
O=[N+]([O-])c1ccc(N/N=C/c2ccccc2)c(F)c1,·,–,–,74,–,63
CC(C)(C)NC(=O)/C(=C\c1ccco1)NC(=O)c1cccs1,–,–,–,–,–,–
Cc1csc(NC(=O)/C=C/c2ccc3c(c2)OCO3)n1,–,–,–,74,–,91
O=C(CCCCC(=O)NN=Cc1ccccc1O)NN=Cc1ccccc1O,–,·,–,·,·,·
O=c1c2cc(NC(=S)NC3CCCCC3)ccc2nc2n1CCCCC2,–,–,–,–,–,–
CCN(CC)c1ccc(NC(=O)c2cccc(C)c2OC)c(C)c1,–,–,?,65.0,–,86.6
O=C(COc1ccc(/C=N/NC(=O)C(=O)N2CCCCCC2)cc1)Nc1ccccc1Cl,–,–,–,–,–,–
Cc1ccc(NC(=O)CN2C(=O)S/C(=C\c3ccc(-c4cccc(C(=O)O)c4C)o3)C2=O)cc1,·,–,·,–,–,–
CCC(C)c1ccc(Nc2ncccc2C#N)cc1 (configuration not stated),–,–,–,38,–,69
CCSc1nc2ccccc2[nH]1,–,–,–,–,–,–
CCN(C(=O)/C=C/c1ccc(OC)cc1)C1CCCCC1,–,–,–,12,–,–
Cc1cccc(C(=O)NNC(=O)c2ccc3ccccc3c2)c1,–,·,–,·,·,·
CCn1c2c(c(=O)n3ncc(C(=O)N4CCN(c5ccc(Cl)cc5)CC4)c13)CN(Cc1ccc(OC)cc1)CC2,·,·,–,·,·,·
CC(=O)c1ccc2c(c1)C1C=CCC1C(c1ccncc1)N2 (configuration not stated),–,?,–,18.3,–,96.8
Cc1cccc(C(=O)Nc2cc(-c3ccccc3F)nn2-c2ccccc2)c1,·,·,–,·,·,·
CNc1nc(Cl)nc(Nc2ccccc2)n1,–,–,–,40,–,45
O=C(Nc1ccc(-c2ccccc2)cc1)c1ccco1,–,–,–,–,–,–
O=CNc1cc(-c2cccc(O)c2)cn2c(-c3ccc(F)cc3)cnc12,–,·,–,·,·,·
O=C(O)c1ccc(/C=N/N2CCN(C3c4ccccc4-c4ccccc43)CC2)cc1,–,–,–,–,22µM,–
SMILES,RE007 growth inh,FBPA Giardia inh,Tb PYK inh,CHX counter,LmPK inh,Shiga inhibitor
CC1CCCN(C(=O)CCc2nnc(-c3ccc4c(c3)OCO4)o2)C1 (configuration not stated),–,·,–,37.0,–,100.8
CCN=C1S/C(=C\c2cn(CC)c3ccccc23)C(=O)N1CC,–,–,–,–,–,–
COc1ccc(C(=O)OCC(=O)NC2CCCCCC2)c(OC)c1,–,·,–,·,·,·
COc1ccc(CCNC(=O)Cn2c(=O)n(-c3cc(OC)c(OC)c(OC)c3)c(=O)c3ccccc32)cc1OC,·,·,–,·,·,·
CCOC(=O)C1=C[C@@H](C(=O)OCC)[C@@H]2C3=C(C(=O)C2(C)C)[C@H](c2ccccc2)[C@@H]2C(=O)N(c4ccccc4)C(=O)[C@@H]2[C@@H]3C1,·,–,·,–,·,–
Cc1cccc(N2CCN(C(=O)C3CCC(=O)N(Cc4ccccc4F)C3)CC2)c1C (configuration not stated),?,–,–,15,–,–
CC(C)(C)S(=O)(=O)N1C[C@H]2CC/C=C\C/C=C\2[C@@H]1CCO,–,·,–,·,·,·
CN(c1ccc(C(=O)NCCSC(C)(C)C)cc1)S(=O)(=O)c1ccccc1,–,–,–,10.8,–,–
C/C(=N\NC(=O)c1ccc(Cl)cc1)c1ccc(N2CCOCC2)cc1,–,–,–,24.9,–,–
O=C1Nc2ccccc2C(=O)N2CCC[C@@H]12,·,–,·,·,·,·
CC(C)(C)N1C(=O)[C@H]2[C@@H](c3ccc(Br)cc3)N3C(=O)N(c4cccc(Cl)c4)C(=O)[C@@]3(Cc3ccccc3)[C@H]2C1=O,–,·,–,·,·,·
C/C(=N/N=C(/N)SCc1ccccc1)C(C)(C)C,–,–,–,27,–,–
CCC1CCCCN1C(=O)CSc1nnc(-c2ccco2)o1 (configuration not stated),–,–,–,37.3,–,62.2
CCCC[C@@H]1C[C@H]1C(NC(=O)c1cccnc1)c1ccc(-c2ccccc2)cc1 (some centres not stated),·,–,·,·,·,·
